Source: PubChem
ELG1 repair inh – qHTS screen for small molecules that inhibit ELG1-dependent DNA repair in human embryonic kidney (HEK293T) cells expressing luciferase-tagged ELG1. Potency, µM (highest dose often 46.1 µM), for the others: at the top dose activity change, negative = inhibition, usual class: inhibitors. HEK293T ELG1-luciferase reporter, luminescence, 16 h; DNA damage induced by 5-fluorouridine. AID 504467, 2011. actives 2.3% (n = 330,000); also: potency is read from the fitted curve at half-maximal effect; nearly all actives have a fitted effect of over 55% in size
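5-Fluorouridine DNA damage + compound/DMSO, 2,000 cells/well, 16 h, 37 °C/5% CO2. ONE-Glo, 30 min RT, luminescence. Readout = decrease in reporter signal.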
HT1080NT lethal – qHTS for induction of synthetic lethality in tumor cells producing 2HG: qHTS for the HT-1080-NT fibrosarcoma cell line; HT-1080-NT fibrosarcoma viability, CellTiter-Glo ATP luminescence, 48 h; Potency, µM (highest dose often 46.1 µM), for inactives: at the highest dose activity, negative = less viability, hits mostly cytotoxic; actives 1.6% (n = 360,000);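 also: NT is the 2HG producing partner of a matched IDH1 knockdown line; potency is read from the fitted curve at half-maximal effect; 0% = DMSO-treated cells and -100% = media-only wells without cells; nearly all actives have a fitted effect of over 55% in size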
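A 48-hour cytotoxicity screen used HT-1080-NT cells plated 2 hours before compound delivery. ATP-based CellTiter-Glo luminescence measured viability, normalized to DMSO and no-cell controls.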
DT40 TDP1 no CPT – qHTS for Inhibitors of human tyrosyl-DNA phosphodiesterase 1 (TDP1): qHTS in cells in absence of CPT. DT40 Tdp1-/- hTDP1 cells, no CPT, ATP luminescence, 48 h. Potency, µM (highest dose often 46.2 µM), inactives show at the highest dose activity change, negative = growth inhibition, usual class: inhibitors. actives 15% (n = 420,000). AID 686978, 2013; also: potency is read from the fitted curve at half-maximal effect; nearly all actives have a fitted effect of over 55% in size
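A cellular qHTS used chicken DT40 cells lacking endogenous Tdp1 but carrying stably transfected human TDP1. Compounds were applied without camptothecin, and cell growth kinetics were judged by ATP-dependent luminescence after ≥48 hr.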
DT40 TDP1 CPT – qHTS for Inhibitors of human tyrosyl-DNA phosphodiesterase 1 (TDP1): qHTS in cells in presence of CPT; chicken DT40 Tdp1-/-;hTDP1 cells + 20 nM CPT, ATP luminescence, 48 h; Potency, µM (doses to about 46.2 µM), without a hit: top-dose activity change, negative = growth inhibition, actives largely listed as inhibitors; actives 12% (n = 420,000); AID 686979, 2013; also: potency is read from the fitted curve at half-maximal effect; nearly all actives have a fitted effect of over 55% in size
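Cell growth measured by CellTiter-Glo luminescence after a minimum 48 h, 37 C compound exposure with 20 nM CPT in Tdp1-knockout DT40 cells stably expressing hTDP1, seeded 400/well; qHTS titration format.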
HT1080 IDH1KD tx – qHTS for induction of synthetic lethality in tumor cells producing 2HG: qHTS for the HT-1080-IDH1KD cell line. HT-1080 IDH1 knockdown viability, ATP luminescence, 48 h. Potency, µM (top dose mostly 46.1 µM), for the others: at the highest dose activity, negative = toxicity, hits mostly cytotoxic. actives 2% (n = 360,000);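 also: potency is read from the fitted curve at half-maximal effect; 0% = DMSO wells and -100% = cell-free medium wells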
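CellTiter-Glo luminescence after 48 h compound exposure at 37 degrees C of IDH1-knockdown HT-1080 cells in 5% FBS RPMI. %Activity scaled between DMSO wells and cell-free media wells, with curves fitted and assigned curve classes.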
IL1B secr inh – qHTS for Inhibitors of Inflammasome Signaling: IL-1-beta AlphaLISA Primary Screen | THP-1 LPS/ATP IL-1B secretion, AlphaLISA, 16 h; hits give low values | activity change, % at 57.5 µM | actives 4.7% (n = 360,000); in the data active = activity change below about -50%; inconclusive = mostly about -30% to -49%
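THP-1 cells pretreated 1 hr with compounds (up to 57.5 uM final), then stimulated with LPS (250 ng/mL final) plus ATP (1.25 mM final); secreted IL-1B measured by AlphaLISA after 16 hr, decreased signal indicating inhibition.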
The depositor's hits bear a star; u = inconclusive; x = no result shown; [ ] = dose if it differs, or a comment. Compounds with a hit are over-represented: about 19% of the library has one in this group of screens. Unless noted, calls follow the shape of the dose curve; as a rule, active = well fitted curve in the direction sought with a large enough effect; inconclusive = small, poorly fitted or top-dose-only effect, or another doubt; inactive = no such curve, though single readings can be large; an effect the other way counts as inactive or inconclusive. Unless noted, % is scaled to controls: 0 for no effect and ±100 for the full control effect.

SMILES	ELG1 repair inh	HT1080NT lethal	DT40 TDP1 no CPT	DT40 TDP1 CPT	HT1080 IDH1KD tx	IL1B secr inh
O=C(CN1CCN(C(c2ccccc2)c2ccccc2)CC1)N1CCN(c2ccccc2)CC1	u	1%	18µM*	u	-9%	-22
Cc1ccc(N=C2C(=O)Nc3ccc(Br)cc32)cc1	u	u	12µM*	18µM*	u	65
CCOC(=O)c1cc(S(=O)(=O)NCc2ccc(C)cc2)[nH]n1	x	x	-16%	u	x	x
Cc1ccc(NC(=O)CCn2nc(C)c3c(C)n(-c4ccccc4)nc3c2=O)cc1Cl	x	x	-8%	-12%	x	x
Cc1ccc(N2C(=O)C3C4C=CC(CNC(=S)N5CCN(c6ccccc6)CC5)(O4)C3C2=O)cc1 (configuration not stated)	5%	-12%	18µM*	18µM*	-3%	11
O=C1C=C(c2ccccc2)CO1	x	9%	-18%	-6%	14%	18
COc1ccc(OC)c(S(=O)(=O)Nc2cccc(-c3ccc(N4CCCCC4)nn3)c2)c1	x	x	-28%	-3%	x	x
CCOC(=O)C1=Nc2ccccc2C1=[N+]=[N-]	u	-25%	7.3µM*	4.6µM*	u	-71*
CCCCNC(=O)c1ccc(Cn2c(=S)[nH]c3c([nH]c4ccc(OC)cc43)c2=O)cc1	u	u	u	-14%	18µM*	18
O=C(NCC(c1cccs1)S(=O)(=O)c1cccs1)c1ccc(Cl)cc1 (configuration not stated)	x	x	18µM*	u	x	x
CCc1ccc2c(CN3CCN(S(=O)(=O)c4ccccc4F)CC3)cc(=O)oc2c1	23µM*	-1%	23µM*	-95%	2%	-25
Cc1nn(CC(=O)NCCc2ccc(Cl)cc2)c(=O)c2cccn12	20%	3%	u	u	3%	4
COC(=O)c1ccc(COC(=O)c2ccc(C)c(S(=O)(=O)N3CCCCC3)c2)cc1	u	-3%	u	29µM*	-3%	33
O=C1C[C@@H]2c3c(cccc3CN1Cc1ccccc1Br)C[C@@H](O)[C@H]2O	x	3%	-13%	-17%	0%	-4
COc1ccc(S(=O)(=O)N2CCOCC2)cc1N=Nc1sc(N)nc1-c1ccccc1	-4%	-21%	2.3µM*	-30%	-29%	u
COc1ccc(-n2c(C)cc(C(=O)CCl)c2C)cc1	28%	u	1.8µM*	1.5µM*	15µM*	-77*
CCCCCNC(=O)c1[nH]c(C(F)(F)F)nc1-c1ccccc1	x	4%	-24%	-18%	0%	5
Cc1c(Cl)cccc1NC(=O)Cn1nnc(C(=O)NCc2cccs2)c1N	14%	u	1.6µM*	5.2µM*	-15%	4
CCOc1ccc(C(=O)Nc2cccc(OCc3cc(=O)n4cc(C)sc4n3)c2)cc1	x	x	-17%	-9%	x	x
COc1cc(OC)c(C(=O)OCC(=O)Nc2ccc(S(=O)(=O)N3CCOCC3)cc2)cc1OC	-17%	3%	u	-1%	2%	-1
CC(C)Oc1cccc(C(=O)Nc2ccc(-c3nc4cc(Cl)cc(Cl)c4o3)cc2)c1	x	x	-17%	-21%	x	x
CN(CC(=O)Nc1ccc(N2CCOCC2)cc1)CC(=O)Nc1ccccc1C#N	8%	1%	-19%	8%	1%	2
O=C(NC(=S)Nc1ccccc1O)c1cncc(Br)c1	x	u	23µM*	u	u	18
COc1cccc(C(NC(C)=O)c2nc(-c3ccc(OC)nc3)cs2)c1 (configuration not stated)	x	-22%	u	u	0%	-74*
CCO[C@H]1OC(C(=O)O)=C[C@@H](C)[C@@H]1CCCO	6%	8%	3%	5%	6%	21
SMILES	ELG1 repair inh	HT1080NT lethal	DT40 TDP1 no CPT	DT40 TDP1 CPT	HT1080 IDH1KD tx	IL1B secr inh
O=S(=O)(Nc1ccc(-c2ccc3nncn3n2)cc1)c1ccccc1Cl	8%	-10%	-10%	u	-13%	8
CSc1ncc(C(=O)Nc2ccc(F)cc2F)c(-c2ccccc2)n1	x	x	-19%	-3%	x	x
CCCCCCCCCCCCCCCC[n+]1ccc(CC(O)c2c(C)[nH]c3ccccc23)c2ccccc21 (configuration not stated)	x	x	1.3µM*	1.6µM*	x	x
O=C(Nc1ccccc1)C1=C[C@H](c2ccc(Br)cc2)C[C@H](OCc2ccc(CO)cc2)O1	-21%	-18%	u	29µM*	-3%	-53*
CC(C)(C)c1nnc(NC(=O)C2CCN(C(=O)c3ccccc3)CC2)s1	x	x	u	14µM*	x	x
COc1ccc(CNC(=O)COC(=O)c2ccccc2C(=O)c2ccccc2)cc1	-10%	5%	8.2µM*	u	-3%	11
CCc1nc2cc(C(=O)NC3CCS(=O)(=O)C3)cc(NC(=O)c3ccccc3OC)c2n1C (configuration not stated)	x	x	-8%	-3%	x	x
CCC(CC)=NNc1cccc([N+](=O)[O-])c1	8%	-23%	-27%	-13%	u	0
COc1ccc2c(c1)[C@H]1[C@H](CO2)[C@H](c2ccccc2)[C@]2(C)C(=O)Nc3cc(OC)c(OC)cc3C(=O)N12	u	-8%	21µM*	u	u	-5
O=c1[nH]c(=O)n(-c2ccccc2)c2c1C(C(F)(F)F)(C(F)(F)F)N=C(C1CCCCC1)N2	-11%	7%	23µM*	u	5%	-15
COc1ccccc1CNC(=O)C1CCN(C2=NS(=O)(=O)C(c3ccc(C)c(C)c3)=C2C)CC1	x	x	18µM*	16µM*	x	x
COc1ccc(NC(=S)NNC(=O)COc2ccc(Cl)cc2Cl)cc1	-7%	1%	21µM*	u	-7%	16
